The source of these data is PubChem BioAssay (EPA / NIEHS).

Details in all cases: mRNA level, 48 h; actives raise or lower the signal
Read-out in test [1]: Fatty acid synthase (Homo sapiens) (UniProt P49327)
The test is described as follows: LTEA_HepaRG_FASN: Life Technologies and Expression Analysis (LTEA) Assay for Fatty Acid Synthase (FASN) using HepaRG (AID 2283448). The procedure, abridged: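 FASN expression changes, up or down relative to 0.5% DMSO, were measured by qRT-PCR in human HepaRG cells after 48 h treatment with chemicals at eight concentrations (half-log steps from 100 uM).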

Read-out in test [2]: Cyclin D2 (CCND2), CCND2 (gene 894)
Nature of the test: LTEA_HepaRG_CCND2: Life Technologies and Expression Analysis (LTEA) Assay for Cyclin D2 (CCND2) using HepaRG (AID 2283449). The procedure, abridged: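 Read-out is CCND2 mRNA level measured by qRT-PCR in human HepaRG liver cells and normalised to three housekeeping genes. Chemicals were applied for 48 h at up to 100 uM, with gain or loss fitted relative to 0.5% DMSO.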

Read-out in test [3]: Cyclin Dependent Kinase Inhibitor 1A (CDKN1A), CDKN1A (gene 1026)
Nature of the test: LTEA_HepaRG_CDKN1A: Life Technologies and Expression Analysis (LTEA) Assay for Cyclin Dependent Kinase Inhibitor 1A (CDKN1A) using HepaRG (AID 2283450). The procedure, abridged: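 Expression quantified by Fluidigm qRT-PCR with ACTB, GAPDH and POLR2A normalization, fitted bidirectionally against 0.5% DMSO. Cells: HepaRG, plated 48 h then treated 48 h in serum-free induction medium, top concentration 100 uM with half-log dilutions.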

Read-out in test [4]: Cyclin D1 (CCND1), CCND1 (gene 595)
The test is described as follows: LTEA_HepaRG_CCND1: Life Technologies and Expression Analysis (LTEA) Assay for Cyclin D1 (CCND1) using HepaRG (AID 2283451). The procedure, abridged:
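Expression of CCND1 was quantified by qRT-PCR on Fluidigm arrays using ACTB, GAPDH and POLR2A as reference genes. HepaRG cultures, plated 48 h beforehand, were dosed for 48 h at up to 100 uM (half-log, 8 points) in 0.5% DMSO.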

Read-out in test [5]: catalase (CAT), CAT (gene 847)
Nature of the test: LTEA_HepaRG_CAT: Life Technologies and Expression Analysis (LTEA) Assay for catalase (CAT) using HepaRG (AID 2283452). In short, it runs like this:
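Expression of CAT was quantified by TaqMan qRT-PCR with ACTB/GAPDH/POLR2A normalization after 48 h chemical exposure of HepaRG. Eight-point half-log series, top 100 uM, in 0.5% DMSO; gain or loss fitted against vehicle.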

Read-out in test [6]: flavin-containing dimethylaniline monooxygenases 3 (FMO3), FMO3 (gene 2328)
The test is described as follows: LTEA_HepaRG_FMO3: Life Technologies and Expression Analysis (LTEA) Assay for flavin-containing dimethylaniline monooxygenases 3 (FMO3) using HepaRG (AID 2283453). The procedure, abridged: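 Differentiated HepaRG cells in serum-free induction medium, exposed 48 h in duplicate to 8 half-log concentrations up to 100 uM in 0.5% DMSO. FMO3 mRNA by qRT-PCR, normalized to ACTB, GAPDH, POLR2A; bidirectional fit vs DMSO.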

Read-out in test [7]: Cytochrome P450 (CYP1A1), CYP1A1 (gene 1543)
The test is described as follows: LTEA_HepaRG_CYP1A1: Life Technologies and Expression Analysis (LTEA) Assay for Cytochrome P450 (CYP1A1) using HepaRG (AID 2283454). The procedure, abridged:
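CYP1A1 transcript levels measured by Fluidigm qRT-PCR against three housekeeping genes, 48 h after chemical dosing of human HepaRG cells (highest concentration 100 uM, half-log steps, 0.5% DMSO vehicle). Gain or loss of signal fitted relative to DMSO.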

Read-out in test [8]: CFLAR gene, CFLAR (gene 8837)
The test is described as follows: LTEA_HepaRG_CFLAR: Life Technologies and Expression Analysis (LTEA) Assay for CFLAR gene using HepaRG (AID 2283455). The procedure, abridged:
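HepaRG, 48 h exposure, 8-pt conc-response (100 uM top, half-log), 0.5% DMSO vehicle, duplicates. CFLAR expression by qRT-PCR; ACTB/GAPDH/POLR2A normalization; gain or loss fit vs DMSO baseline.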

Read-out in test [9]: growth arrest and DNA damage 45 (GADD45A), GADD45A (gene 1647)
Nature of the test: LTEA_HepaRG_GADD45A: Life Technologies and Expression Analysis (LTEA) Assay for growth arrest and DNA damage 45 (GADD45A) using HepaRG (AID 2283458). The procedure, abridged:
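Cells plated and cultured 48 h, switched to serum-free induction medium, then dosed for 48 h (100 uM top, half-log dilutions, 0.5% DMSO). RNA was isolated and transcript measured by Fluidigm qRT-PCR.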

Read-out in test [10]: Forkhead box O3 (FOXO3), FOXO3 (gene 2309)
Nature of the test: LTEA_HepaRG_FOXO3: Life Technologies and Expression Analysis (LTEA) Assay for Forkhead box O3 (FOXO3) using HepaRG (AID 2283459). The procedure, abridged:
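HepaRG, 48 h post-dose; 8 conc., half-log from 100 uM, 0.5% DMSO, duplicates; serum-free induction medium. Readout: FOXO3 mRNA, TaqMan qRT-PCR, housekeeping-normalized. Bidirectional curve fit vs DMSO baseline.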

Read-out in test [11]: ABC Transporter (ABCB1), ABCB1 (gene 5243)
Nature of the test: LTEA_HepaRG_ABCB1: Life Technologies and Expression Analysis (LTEA) Assay for ABC Transporter (ABCB1) using HepaRG (AID 2283460). The procedure, abridged: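 Expression of ABCB1 was quantified by qRT-PCR against three housekeeping genes after human HepaRG cultures received test chemicals for 48 hours. Concentrations spanned eight half-log steps topping at 100 uM in 0.5% DMSO; gain or loss of signal was fitted relative to vehicle.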

Read-out in test [12]: growth arrest and DNA damage 45 (GADD45B), GADD45B (gene 4616)
Nature of the test: LTEA_HepaRG_GADD45B: Life Technologies and Expression Analysis (LTEA) Assay for growth arrest and DNA damage 45 (GADD45B) using HepaRG (AID 2283461). In short, it runs like this: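 Transcript level quantified by Fluidigm TaqMan qRT-PCR with three housekeeping genes for normalization, analyzed for up- or down-regulation against 0.5% DMSO. HepaRG cultures dosed 48 h at eight half-log concentrations up to 100 uM, duplicates.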

Read-out in test [13]: ABC Transporter (ABCC3), ABCC3 (gene 8714)
The test is described as follows: LTEA_HepaRG_ABCC3: Life Technologies and Expression Analysis (LTEA) Assay for ABC Transporter (ABCC3) using HepaRG (AID 2283462). In short, it runs like this:
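Transcript level by TaqMan qRT-PCR, normalised to three housekeeping genes, fitted in both directions relative to vehicle. Chemicals tested in duplicate at eight half-log concentrations up to 100 uM for 48 h on HepaRG cells (0.5% DMSO).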

Read-out in test [14]: ABC Transporter (ABCB11), ABCB11 (gene 8647)
Nature of the test: LTEA_HepaRG_ABCB11: Life Technologies and Expression Analysis (LTEA) Assay for ABC Transporter (ABCB11) using HepaRG (AID 2283463). In short, it runs like this: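 ABCB11 transcript levels are read by Fluidigm TaqMan qRT-PCR after 48 h chemical treatment of human HepaRG cells. Concentrations span 100 uM downward in half-log steps with 0.5% DMSO; gain or loss is fitted against DMSO controls.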

Read-out in test [15]: Broad substrate specificity ATP-binding cassette transporter ABCG2 (Homo sapiens) (UniProt Q9UNQ0)
The test is described as follows: LTEA_HepaRG_ABCG2: Life Technologies and Expression Analysis (LTEA) Assay for ABC Transporter (ABCG2) using HepaRG (AID 2283465). The procedure, abridged: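 Read-out is ABCG2 mRNA induction or loss quantified by qRT-PCR after 48 h chemical treatment of human HepaRG cells, normalized to three housekeeping genes. Concentrations reached 100 uM top in half-log steps; fitting was bidirectional against 0.5% DMSO.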

Read-out in test [16]: ATP-citrate lyase (ACLY), ACLY (gene 47)
Nature of the test: LTEA_HepaRG_ACLY: Life Technologies and Expression Analysis (LTEA) Assay for ATP-citrate lyase (ACLY) using HepaRG (AID 2283466). In short, it runs like this: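 HepaRG, 48 h exposure, 8-pt half-log dilutions (top 100 uM), 0.5% DMSO. Readout: ACLY mRNA, TaqMan qRT-PCR, housekeeping-normalized (ACTB/GAPDH/POLR2A). Bidirectional curve fit vs DMSO.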

Read-out in test [17]: Peroxisomal acyl-coenzyme A oxidase 1 (ACOX1) gene, ACOX1 (gene 51)
Nature of the test: LTEA_HepaRG_ACOX1: Life Technologies and Expression Analysis (LTEA) Assay for Peroxisomal acyl-coenzyme A oxidase 1 (ACOX1) gene using HepaRG (AID 2283467). The procedure, abridged:
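Measured by qRT-PCR against three housekeeping genes: ACOX1 transcript change in human HepaRG cells after 48 h dosing. Concentrations ran up to 100 uM in half-log steps. Curves were fitted bidirectionally relative to 0.5% DMSO.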

Read-out in test [18]: ABC Transporter (ABCC2), ABCC2 (gene 1244)
The test is described as follows: LTEA_HepaRG_ABCC2: Life Technologies and Expression Analysis (LTEA) Assay for ABC Transporter (ABCC2) using HepaRG (AID 2283464). The procedure, abridged: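 Endpoint is ABCC2 transcript level from qRT-PCR, normalized to three housekeeping genes and fitted bidirectionally relative to DMSO. Human HepaRG cells received test chemical for 48 h at up to 100 uM (8 points, half-log steps, 0.5% DMSO), duplicate wells.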

SMILES strings stand for the structures. Active and inactive are the calls of the source. The calls were made as follows: active = hit-call score of the fitted dose curve at least 0.9, where 1 is the maximum; inactive = score below 0.9.

Sequence of Fatty acid synthase (Homo sapiens) (P49327 whole entry, looked up): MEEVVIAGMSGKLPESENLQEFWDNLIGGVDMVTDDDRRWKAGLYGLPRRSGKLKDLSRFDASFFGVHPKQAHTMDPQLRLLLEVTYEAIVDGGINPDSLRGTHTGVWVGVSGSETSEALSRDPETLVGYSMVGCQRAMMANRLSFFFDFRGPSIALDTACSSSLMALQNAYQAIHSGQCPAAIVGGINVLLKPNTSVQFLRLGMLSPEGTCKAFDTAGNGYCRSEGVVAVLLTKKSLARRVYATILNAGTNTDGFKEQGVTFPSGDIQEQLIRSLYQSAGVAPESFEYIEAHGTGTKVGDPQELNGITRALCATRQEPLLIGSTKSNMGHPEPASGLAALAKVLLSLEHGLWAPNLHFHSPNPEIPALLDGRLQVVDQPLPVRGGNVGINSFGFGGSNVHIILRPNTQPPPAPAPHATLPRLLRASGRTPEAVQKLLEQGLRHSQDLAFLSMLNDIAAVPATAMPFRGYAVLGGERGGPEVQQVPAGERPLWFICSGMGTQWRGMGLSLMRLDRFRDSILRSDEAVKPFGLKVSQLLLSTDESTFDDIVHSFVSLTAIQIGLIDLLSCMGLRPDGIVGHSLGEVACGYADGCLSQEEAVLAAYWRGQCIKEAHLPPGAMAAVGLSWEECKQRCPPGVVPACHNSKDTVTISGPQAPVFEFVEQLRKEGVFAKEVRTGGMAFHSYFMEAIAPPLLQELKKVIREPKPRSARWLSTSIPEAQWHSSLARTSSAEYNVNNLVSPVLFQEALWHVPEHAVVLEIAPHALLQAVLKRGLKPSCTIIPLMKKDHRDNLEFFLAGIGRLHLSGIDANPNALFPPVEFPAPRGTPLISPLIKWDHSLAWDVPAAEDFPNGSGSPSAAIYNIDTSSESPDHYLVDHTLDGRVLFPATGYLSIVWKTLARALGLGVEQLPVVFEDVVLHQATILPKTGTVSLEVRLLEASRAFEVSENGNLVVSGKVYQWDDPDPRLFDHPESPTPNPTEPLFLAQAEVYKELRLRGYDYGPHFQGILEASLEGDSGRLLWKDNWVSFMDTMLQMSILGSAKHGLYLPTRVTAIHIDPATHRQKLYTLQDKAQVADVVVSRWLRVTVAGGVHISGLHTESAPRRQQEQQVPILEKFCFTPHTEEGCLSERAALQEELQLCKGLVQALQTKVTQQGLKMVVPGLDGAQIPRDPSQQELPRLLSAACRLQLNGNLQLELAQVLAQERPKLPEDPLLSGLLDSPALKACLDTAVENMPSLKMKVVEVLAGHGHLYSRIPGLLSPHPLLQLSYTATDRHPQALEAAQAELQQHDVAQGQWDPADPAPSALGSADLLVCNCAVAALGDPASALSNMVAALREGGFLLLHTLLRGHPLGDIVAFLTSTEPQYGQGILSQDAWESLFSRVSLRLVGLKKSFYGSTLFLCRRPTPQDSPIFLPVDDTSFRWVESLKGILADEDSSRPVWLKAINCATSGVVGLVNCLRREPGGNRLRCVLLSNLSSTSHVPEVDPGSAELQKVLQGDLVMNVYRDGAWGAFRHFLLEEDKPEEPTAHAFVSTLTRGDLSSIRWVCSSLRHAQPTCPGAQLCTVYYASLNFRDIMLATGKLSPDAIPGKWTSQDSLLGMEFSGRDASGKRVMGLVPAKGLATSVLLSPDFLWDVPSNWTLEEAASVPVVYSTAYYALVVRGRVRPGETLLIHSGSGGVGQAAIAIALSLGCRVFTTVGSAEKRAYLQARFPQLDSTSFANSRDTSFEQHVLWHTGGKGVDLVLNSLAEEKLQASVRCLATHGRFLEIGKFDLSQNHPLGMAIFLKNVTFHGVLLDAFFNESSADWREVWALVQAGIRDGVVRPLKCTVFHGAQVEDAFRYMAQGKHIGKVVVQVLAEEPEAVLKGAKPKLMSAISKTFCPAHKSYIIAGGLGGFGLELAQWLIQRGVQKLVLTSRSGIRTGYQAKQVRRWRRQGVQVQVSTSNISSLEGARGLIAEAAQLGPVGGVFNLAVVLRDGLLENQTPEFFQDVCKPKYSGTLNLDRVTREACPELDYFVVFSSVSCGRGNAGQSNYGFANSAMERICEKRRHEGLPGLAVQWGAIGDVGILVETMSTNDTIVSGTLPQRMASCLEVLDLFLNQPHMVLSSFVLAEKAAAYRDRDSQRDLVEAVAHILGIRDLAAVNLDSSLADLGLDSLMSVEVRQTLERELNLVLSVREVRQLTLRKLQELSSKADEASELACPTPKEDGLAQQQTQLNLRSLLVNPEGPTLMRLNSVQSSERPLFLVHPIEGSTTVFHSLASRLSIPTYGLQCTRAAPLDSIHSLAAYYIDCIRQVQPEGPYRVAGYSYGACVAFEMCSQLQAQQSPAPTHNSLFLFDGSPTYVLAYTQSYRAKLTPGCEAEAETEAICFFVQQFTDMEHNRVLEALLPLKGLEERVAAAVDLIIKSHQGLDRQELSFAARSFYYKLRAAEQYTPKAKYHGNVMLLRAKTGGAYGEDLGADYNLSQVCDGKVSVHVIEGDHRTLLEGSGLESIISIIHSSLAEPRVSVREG
Sequence of Broad substrate specificity ATP-binding cassette transporter ABCG2 (Homo sapiens) (Q9UNQ0 whole entry, looked up): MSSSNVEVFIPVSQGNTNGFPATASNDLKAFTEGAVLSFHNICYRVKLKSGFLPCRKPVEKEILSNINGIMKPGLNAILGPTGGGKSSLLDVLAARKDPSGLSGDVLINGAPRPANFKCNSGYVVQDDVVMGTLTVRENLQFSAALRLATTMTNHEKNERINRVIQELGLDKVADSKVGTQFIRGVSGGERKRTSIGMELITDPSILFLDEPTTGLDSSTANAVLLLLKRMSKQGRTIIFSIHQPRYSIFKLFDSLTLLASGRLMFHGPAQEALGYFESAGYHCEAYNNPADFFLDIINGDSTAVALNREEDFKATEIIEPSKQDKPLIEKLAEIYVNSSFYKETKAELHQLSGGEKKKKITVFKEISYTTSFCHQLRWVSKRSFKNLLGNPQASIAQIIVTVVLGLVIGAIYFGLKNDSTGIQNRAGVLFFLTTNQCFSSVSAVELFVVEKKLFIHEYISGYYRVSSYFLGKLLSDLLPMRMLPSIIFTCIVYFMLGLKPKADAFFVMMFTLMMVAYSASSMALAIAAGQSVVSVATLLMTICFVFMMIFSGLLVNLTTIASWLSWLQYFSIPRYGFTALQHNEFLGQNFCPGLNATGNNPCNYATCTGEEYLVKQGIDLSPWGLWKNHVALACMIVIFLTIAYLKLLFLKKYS

In the case of `CCSC(=O)N(CC)C1CCCCC1`, the call in [1], in [2], in [3], in [4], in test [5] and in test [6] was inactive. Moreover, the compound was called inactive in [7], in [8], in [9], in test [10], in test [11] and in test [12]. Moreover, the result in test [13], in test [14], in test [15], in test [16] and in test [17] was inactive.

As a reminder, the AC50 is the concentration giving half of the maximal activity seen. As to `Nn1cnnc1`, the compound was classed as inactive in test [1], in test [2], in test [3], in test [4], in test [5] and in test [6]. For the same compound, the call in [8], in test [9], in test [10], in [11], in test [12] and in test [13] was inactive. For the same compound, the compound was called inactive in test [14], in test [15], in test [16] and in test [17]. Moreover, the concentration at half-maximal activity (AC50) in test [7] is 50 µM (active).

In the case of `CC(C)C(=O)OCC(C)(C)C(OC(=O)C(C)C)C(C)C` (stereo not given), the result in test [1], in [3], in test [4], in test [5], in [6] and in test [7] was inactive. Moreover, the compound was classed as inactive in test [8], in [9], in test [10], in test [11], in [12] and in [13]. Besides, the compound was classed as inactive in test [14], in test [18], in [15], in test [16] and in test [17].

In the case of `CCOC(=O)C(O)(c1ccc(Cl)cc1)c1ccc(Cl)cc1`, the outcome in test [1], in test [2], in [3], in [4], in test [5] and in test [6] was inactive. The compound was classed as inactive in test [8], in test [9], in test [10], in test [12], in test [13] and in test [15]. Further, the compound was classed as inactive in [16] and in test [17]. In addition, the figures for the AC50 in test [7], in [11] and in test [14] were 47.1 µM (active), 73 µM (active) and 38.9 µM (active), respectively.

On to `Clc1ccc(Cl)cc1`, for which the result in test [1], in test [2], in test [3], in test [4], in test [5] and in test [6] was inactive. In addition, the call in test [7], in test [8], in test [9], in [10], in [11] and in test [12] was inactive. Moreover, the call in test [13], in [14], in test [15], in test [16] and in test [17] was inactive.
